Values joined by “and” are separate entries in the source; they are usually repeats but may differ in a detail not shown here. Identical values can stand only once. Records with an inconclusive call do not appear. A structure can be active in one record and inactive in another. Active and inactive are the calls of the source. Unless noted, the call rests on the fitted dose curve; in most records, active means well fitted curve in the direction sought with a large enough effect in the repeat runs; inconclusive means weak or mixed curves; inactive means no such curve, though single readings can be large; an effect the other way counts as inactive or inconclusive.
Legend:
[1] = qHTS assay to identify small molecule antagonists of the estrogen receptor alpha (ER-alpha) signaling pathway using the BG1 cell line in the presence of 0.1 nM 17-beta-estradiol - cell viability counter screen (AID 1259241); further: nearly all actives have a fitted effect of over 40% in size
Method in brief: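 VM7Luc4E2 cells (endogenous ER-alpha, 4×ERE-luciferase), hormone-starved 5 days in charcoal-stripped FBS, were treated with compounds plus 0.1 nM 17beta-estradiol for 22 hr at 37C; viability read in same wells as CellTiter-Fluor live-cell protease fluorescence.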

[2] = qHTS assay to identify small molecule antagonists of the androgen receptor (AR) signaling pathway using the MDA cell line in the presence of 0.5 nM R1881 - cell viability counter screen (AID 1259242); further: nearly all actives have a fitted effect of over 45% in size; further: potency means the concentration at half of the fitted maximal effect
Method in brief: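 MDA-kb2 cells (MMTV-luciferase, AR/GR responsive) were treated with compounds plus 0.5 nM R1881 (final) for 16 hr at 37C, 0% CO2. Viability was then read in the same wells as live-cell protease fluorescence (CellTiter-Fluor, 30 min).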

[3] = target: Estrogen receptor (Homo sapiens) (UniProt P03372); test: qHTS assay to identify small molecule antagonists of the estrogen receptor alpha (ER-alpha) signaling pathway using the BG1 cell line in the presence of 0.1 nM 17-beta-estradiol (AID 1259244); further: nearly all actives have a fitted effect of over 50% in size
Sequence of Estrogen receptor (Homo sapiens) (P03372 whole entry, looked up): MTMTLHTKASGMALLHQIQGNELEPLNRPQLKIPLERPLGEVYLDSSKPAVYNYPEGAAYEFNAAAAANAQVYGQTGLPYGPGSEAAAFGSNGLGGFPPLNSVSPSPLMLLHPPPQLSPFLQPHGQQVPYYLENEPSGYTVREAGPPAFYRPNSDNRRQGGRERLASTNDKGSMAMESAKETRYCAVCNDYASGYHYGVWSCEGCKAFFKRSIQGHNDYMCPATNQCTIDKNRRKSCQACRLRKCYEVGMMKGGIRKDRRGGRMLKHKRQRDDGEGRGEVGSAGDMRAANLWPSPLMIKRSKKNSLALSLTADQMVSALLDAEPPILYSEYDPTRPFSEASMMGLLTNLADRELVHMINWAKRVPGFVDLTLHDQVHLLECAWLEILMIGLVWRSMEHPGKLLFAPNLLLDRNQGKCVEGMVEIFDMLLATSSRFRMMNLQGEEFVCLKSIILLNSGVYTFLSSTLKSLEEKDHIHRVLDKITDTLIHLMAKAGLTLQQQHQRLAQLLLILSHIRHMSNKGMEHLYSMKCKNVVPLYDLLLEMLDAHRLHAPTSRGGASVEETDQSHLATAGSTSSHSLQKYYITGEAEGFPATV
Method in brief: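 VM7Luc4E2 cells (endogenous full-length ER-alpha, 4×ERE-luciferase), kept 5 days in phenol red-free, charcoal-stripped FBS medium; 4,000 cells/well. Compounds added with 0.1 nM (final) 17beta-estradiol, 22 hr at 37C; luminescence read with ONE-Glo after 30 min.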

[4] = qHTS assay to identify small molecule phospholipidosis (PLD) inducers (AID 1259344; active means well fitted curve in the direction sought with a large enough effect; an effect the other way counts as inactive or inconclusive)
Method in brief: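 HepG2 cells, 900/well, treated with compound plus LipidTOX Red for 24 h at 37 C; amiodarone positive and DMSO negative controls. Fixed with paraformaldehyde/Hoechst, then high-content imaging scored LipidTOX pit count and integrated intensity per well and per cell.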

[5] = qHTS assay to identify small molecule HDAC inhibitors (AID 1259364); further: top concentration of the series differs between compounds; nearly all actives have a fitted effect of over 45% in size
Method in brief: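 Wild-type HCT-116 cells, plated overnight at 37 C, exposed to compounds 2 hr at 37 C; luminogenic HDAC-Glo substrate then added 30 min at room temperature. Luminescence reports relative endogenous class I/II HDAC activity.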

[6] = qHTS assay to identify small molecule HDAC inhibitors - cell viability counter screen (AID 1259365); further: series mostly up to about 92 µM; nearly all actives have a fitted effect of over 50% in size
Method in brief: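 Wild-type HCT-116 cells were seeded at 1,500 per well, incubated overnight at 37 C, then exposed to compounds in DMSO for 2hr. Viability was read by CellTiter-Glo luminescence after 30min at room temperature.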

[7] = qHTS assay to identify small molecule agonists of the sonic hedgehog signaling (Shh) pathway - cell viability counter screen (AID 1259366); further: nearly all actives have a fitted effect of over 50% in size; further: potency means the concentration at half of the fitted maximal effect
Method in brief: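 NIH/3T3-derived 3T3 Gli1-Luc cells (stable Gli1-responsive firefly luciferase reporter) were seeded, rested 4 hr at 37 C/5% CO2, then exposed to compounds in DMSO for 24 hr; viability was read by CellTiter-Fluor fluorescence in the same wells.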

[8] = qHTS assay to identify small molecule agonists of the sonic hedgehog signaling (Shh) pathway (AID 1259368; calls by dose curve; further: series mostly up to about 92 µM; nearly all actives have a fitted effect of over 15% in size)
Method in brief: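 NIH/3T3-derived 3T3Gli1-Luc cells with stably integrated Gli1-driven firefly luciferase, 2,000 cells/well, compounds added after 4 hr. Incubated 24 hr at 37C, 5% CO2; luminescence read after 30 min with luciferase reagent at room temperature.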

[9] = qHTS assay to identify small molecule antagonists of the sonic hedgehog signaling (Shh) pathway (AID 1259369; calls by dose curve; further: nearly all actives have a fitted effect of over 45% in size; further: potency means the concentration at half of the fitted maximal effect)
Method in brief: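 NIH/3T3-derived Gli1-Luc reporter cells plated 4 h, dosed with compound, then stimulated with conditioned medium for 24 h at 37 C. Firefly luciferase luminescence read after 30 min with detection reagent at room temperature.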

[10] = target: Estrogen receptor beta (Homo sapiens) (UniProt Q92731); test: qHTS assay to identify small molecule antagonists of the estrogen receptor beta (ER-beta) signaling pathway (AID 1259378; active means well fitted inhibition curve with a large enough effect in the signal ratio in the repeat runs, not every such curve was filed as active; the % refers to the signal ratio; further: potency means the concentration at half of the fitted maximal effect)
Sequence of Estrogen receptor beta (Homo sapiens) (Q92731 whole entry, looked up): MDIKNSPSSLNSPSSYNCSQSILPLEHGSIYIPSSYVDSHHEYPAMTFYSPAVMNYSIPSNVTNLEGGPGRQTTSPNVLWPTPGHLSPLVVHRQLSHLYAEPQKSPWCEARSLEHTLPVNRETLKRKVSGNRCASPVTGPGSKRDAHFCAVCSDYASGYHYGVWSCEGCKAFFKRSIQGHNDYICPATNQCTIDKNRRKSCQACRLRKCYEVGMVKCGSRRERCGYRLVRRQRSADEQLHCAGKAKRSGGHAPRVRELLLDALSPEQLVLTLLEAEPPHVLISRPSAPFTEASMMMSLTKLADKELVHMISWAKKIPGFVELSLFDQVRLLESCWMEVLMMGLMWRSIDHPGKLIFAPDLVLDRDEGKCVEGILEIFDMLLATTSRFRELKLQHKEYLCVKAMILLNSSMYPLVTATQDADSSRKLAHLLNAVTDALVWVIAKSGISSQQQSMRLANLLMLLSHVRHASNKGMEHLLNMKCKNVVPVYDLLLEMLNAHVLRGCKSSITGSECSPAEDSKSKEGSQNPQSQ
Method in brief: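 ER-beta-UAS-bla HEK293T cells in 2% charcoal-stripped FBS medium treated with compound plus 1nM final 17-beta-estradiol for 16 hr at 37C. Beta-lactamase reporter read by FRET substrate fluorescence after 2 hours at room temperature.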

[11] = qHTS assay to identify small molecule agonists of the androgen receptor (AR) signaling pathway in the presence of an antagonist - cell viability counter screen (AID 1259379); further: nearly all actives have a fitted effect of over 25% in size; further: potency means the concentration at half of the fitted maximal effect;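 on activity change, negative = cytotoxicity: MDA-kb2 human breast cancer cells carrying an MMTV luciferase reporter; series mostly up to about 92 µM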
Method in brief: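 MDA-kb2 cells (MMTV-luciferase, AR/GR), 3,000/well, 5 h attachment, then 3.0 µM nilutamide (final) and compounds at 15 concentrations. Viability by CellTiter-Fluor fluorescence after 16 h at 37 °C, 0% CO2, in the reporter wells.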

[12] = qHTS assay to identify small molecule agonists of the estrogen receptor beta (ER-beta) signaling pathway - cell viability counter screen (AID 1259380); further: nearly all actives have a fitted effect of over 30% in size
Method in brief: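 ER-beta-UAS-bla HEK293T cells in medium with 2% charcoal-stripped FBS, pre-incubated 6 hr, then treated 16 hr at 37C. Cytotoxicity read in the same wells by CellTiter-Glo luminescence after 30 min at room temperature.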

[13] = qHTS assay to identify small molecule antagonists of the estrogen receptor beta (ER-beta) signaling pathway - cell viability counter screen (AID 1259382); further: series mostly up to about 92 µM; nearly all actives have a fitted effect of over 55% in size
Method in brief: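 ER-beta-UAS-bla HEK293T cells in 2% charcoal-stripped FBS medium, treated with compound plus 1 nM 17-beta-estradiol for 16 h at 37C. Viability read by CellTiter-Glo luminescence after 30 min at room temperature in the same wells.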

[14] = target: Estrogen receptor (Homo sapiens) (UniProt P03372); test: qHTS assay to identify small molecule agonists of the estrogen receptor alpha (ER-alpha) signaling pathway in the presence of an antagonist (AID 1259383; calls by dose curve; further: top concentration of the series differs between compounds; nearly all actives have a fitted effect of over 15% in size)
Method in brief: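 VM7Luc4E2 cells express endogenous full-length ER-alpha with an ERE-luciferase reporter and were hormone-deprived for 5 days. Compounds at 15 concentrations were added with 10.0nM ICI-182,780 for 22hr at 37C. Luminescence was read with ONE-Glo.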

[15] = target: Thyrotropin receptor (Homo sapiens) (UniProt P16473); test: qHTS assay to identify small molecule antagonists of the thyroid stimulating hormone receptor (TSHR) signaling pathway (AID 1259385; calls by dose curve; further: nearly all actives have a fitted effect of over 20% in size)
Sequence of Thyrotropin receptor (Homo sapiens) (P16473 whole entry, looked up): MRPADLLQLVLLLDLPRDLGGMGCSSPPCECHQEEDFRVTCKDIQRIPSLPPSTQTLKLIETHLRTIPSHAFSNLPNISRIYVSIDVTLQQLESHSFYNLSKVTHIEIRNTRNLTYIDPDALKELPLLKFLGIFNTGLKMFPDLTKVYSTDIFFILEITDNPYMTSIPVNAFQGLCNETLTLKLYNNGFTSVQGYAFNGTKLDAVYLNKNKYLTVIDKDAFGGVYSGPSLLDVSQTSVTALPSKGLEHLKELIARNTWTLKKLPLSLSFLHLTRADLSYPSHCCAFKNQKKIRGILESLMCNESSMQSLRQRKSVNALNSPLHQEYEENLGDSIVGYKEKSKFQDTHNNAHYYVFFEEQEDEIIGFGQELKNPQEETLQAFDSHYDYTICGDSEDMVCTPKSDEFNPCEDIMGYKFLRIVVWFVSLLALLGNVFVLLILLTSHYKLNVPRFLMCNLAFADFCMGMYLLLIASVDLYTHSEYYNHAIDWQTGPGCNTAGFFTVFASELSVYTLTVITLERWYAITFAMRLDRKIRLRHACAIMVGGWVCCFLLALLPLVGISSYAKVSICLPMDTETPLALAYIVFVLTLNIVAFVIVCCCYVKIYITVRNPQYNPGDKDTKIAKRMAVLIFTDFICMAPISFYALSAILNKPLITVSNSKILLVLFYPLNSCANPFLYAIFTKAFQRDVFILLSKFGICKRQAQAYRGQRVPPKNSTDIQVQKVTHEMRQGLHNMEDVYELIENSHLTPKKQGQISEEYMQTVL
Method in brief: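 TSHR-HEK293 cells (800/well) plated 18 h, then compounds with Ro20-1724 and TSH at 1.5 ng/mL final, 30 min at room temperature. cAMP quantified by HTRF (cAMP-d2/anti-cAMP-cryptate, 1 h); 15 concentrations in triplicate.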

[16] = target: Androgen receptor (Homo sapiens) (UniProt P10275); test: qHTS assay to identify small molecule antagonists of the androgen receptor (AR) signaling pathway using the MDA cell line in the presence of 0.5 nM R1881 (AID 1259243); further: nearly all actives have a fitted effect of over 50% in size; further: potency means the concentration at half of the fitted maximal effect
Sequence of Androgen receptor (Homo sapiens) (P10275 whole entry, looked up): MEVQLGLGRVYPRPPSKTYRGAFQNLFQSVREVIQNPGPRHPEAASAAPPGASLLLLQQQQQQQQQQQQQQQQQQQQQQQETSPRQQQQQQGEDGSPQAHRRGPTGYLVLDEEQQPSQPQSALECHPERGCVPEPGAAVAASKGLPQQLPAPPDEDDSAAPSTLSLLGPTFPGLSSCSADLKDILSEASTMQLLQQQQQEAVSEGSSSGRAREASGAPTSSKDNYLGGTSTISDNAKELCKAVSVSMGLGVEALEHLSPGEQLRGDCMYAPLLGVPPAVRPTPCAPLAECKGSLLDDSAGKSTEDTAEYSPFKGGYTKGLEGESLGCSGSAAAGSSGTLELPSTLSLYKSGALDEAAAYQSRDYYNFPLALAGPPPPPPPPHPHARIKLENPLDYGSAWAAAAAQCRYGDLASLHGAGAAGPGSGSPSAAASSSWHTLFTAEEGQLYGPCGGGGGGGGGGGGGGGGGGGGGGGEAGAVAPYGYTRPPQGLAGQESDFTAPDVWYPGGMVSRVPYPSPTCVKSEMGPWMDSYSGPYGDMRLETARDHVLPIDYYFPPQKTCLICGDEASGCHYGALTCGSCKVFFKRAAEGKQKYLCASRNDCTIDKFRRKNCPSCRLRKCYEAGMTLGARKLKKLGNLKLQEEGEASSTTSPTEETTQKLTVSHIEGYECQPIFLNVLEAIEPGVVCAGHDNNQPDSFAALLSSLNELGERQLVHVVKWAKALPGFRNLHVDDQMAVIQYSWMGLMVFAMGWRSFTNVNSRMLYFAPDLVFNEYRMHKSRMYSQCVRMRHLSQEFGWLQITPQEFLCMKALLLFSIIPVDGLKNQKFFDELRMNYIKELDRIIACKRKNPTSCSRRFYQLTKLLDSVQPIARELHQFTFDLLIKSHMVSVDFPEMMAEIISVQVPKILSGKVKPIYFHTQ
Method in brief: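 MDA-kb2 cells (MMTV-luciferase, responsive to AR and GR) at 3,000/well, rested 5 h at 37C, 0% CO2, then given compounds plus 0.5 nM R1881 (final) for 16 hr. Luciferase read with ONE-Glo after 30 min at room temperature.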

[17] = target: Androgen receptor (Homo sapiens) (UniProt P10275); test: qHTS assay to identify small molecule agonists of the androgen receptor (AR) signaling pathway in the presence of an antagonist (AID 1259381; calls by dose curve; further: nearly all actives have a fitted effect of over 15% in size)
Method in brief: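 MDA-kb2 cells carrying MMTV-luciferase (AR/GR responsive), 3,000 cells/well, co-treated with 3.0 uM nilutamide final. Compounds at 15 concentrations, 16 hr at 37C without CO2. Luciferase luminescence read after 30 min with ONE-Glo.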

[18] = qHTS assay to identify small molecule agonists or antagonists of the thyroid stimulating hormone receptor (TSHR) signaling pathway - wild type cell line counter screen (AID 1259384; calls by dose curve)
Method in brief: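 Wild-type Hek293 cells, 800/well, 18 h at 37C, then compound with Ro20-1724 for 30 min RT. cAMP by HTRF (cAMP-d2/anti-cAMP cryptate), 1 h RT, fluorescence read. 15 concentrations, triplicates.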

[19] = target: Estrogen receptor beta (Homo sapiens) (UniProt Q92731); test: qHTS assay to identify small molecule agonists of the estrogen receptor beta (ER-beta) signaling pathway (AID 1259377; active means well fitted activation curve with a large enough effect in the signal ratio in the repeat runs, not every such curve was filed as active; the % refers to the signal ratio)
Method in brief: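 ER-beta-UAS-bla HEK293T (GripTite) cells carrying a UAS-driven beta-lactamase reporter, in medium with 2% charcoal-stripped FBS, were exposed to compounds for 16 hr at 37C; LiveBLAzer B/G FRET substrate was then added and fluorescence read after 2 hours at room temperature.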

[20] = qHTS assay to identify small molecule antagonists of the sonic hedgehog signaling (Shh) pathway - cell viability counter screen (AID 1259367); further: nearly all actives have a fitted effect of over 55% in size
Method in brief: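 NIH/3T3-derived Gli1-Luc reporter cells, 2,000/well, plated 4 hr before compound addition, then stimulated with conditioned medium for 24 hr at 37C. Viability measured in the same wells by CellTiter-Fluor fluorescence, reagent added at 23 hr for 1 hr.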
On the % scale 0 is the no-effect control and ±100 the full control effect.

OC[C@H]1O[C@@H]2O[C@H]3[C@H](O)[C@@H](O)[C@@H](O[C@H]4[C@H](O)[C@@H](O)[C@@H](O[C@H]5[C@H](O)[C@@H](O)[C@@H](O[C@H]6[C@H](O)[C@@H](O)[C@@H](O[C@H]7[C@H](O)[C@@H](O)[C@@H](O[C@H]1[C@H](O)[C@H]2O)O[C@@H]7CO)O[C@@H]6CO)O[C@@H]5CO)O[C@@H]4CO)O[C@@H]3CO
inactive: Potency [1] | Potency [2] | Potency [3] | Potency [4] | Potency [5] | outcome [6] | Potency [7] | Potency [8] | Potency [10] | Potency [11] | Potency [12] | Potency [13] | Potency [14] | Potency [15]
inactive and 9.13 µM (active): Potency [9]

O=Cc1ccccc1C=O
61.1 µM (active) and inactive: Potency [7]
inactive: Potency [1] | Potency [2] | Potency [3] | Potency [4] | Potency [5] | outcome [6] | Potency [8] | Potency [11] | Potency [12] | Potency [17] | Potency [13] | Potency [14] | Potency [18] | Potency [15]
54.5 µM (active) and inactive: Potency [16] | Potency [10]
2.43 µM (active) and inactive: Potency [9]

Cc1ccc(S(=O)(=O)O)cc1C
inactive: Potency [1] | Potency [2] | Potency [3] | Potency [4] | Potency [5] | outcome [6] | Potency [7] | Potency [8] | Potency [9] | Potency [11] | Potency [12] | Potency [13] | Potency [14] | Potency [18] | Potency [15]

CCCCCCCC/C=C\CCCCCCCC(=O)O
inactive: Potency [1] | Potency [2] | Potency [3] | Potency [4] | Potency [5] | outcome [6] | Potency [7] | Potency [8] | Potency [9] | Potency [19] | Potency [10] | Potency [11] | Potency [12] | Potency [13] | Potency [14] | Potency [15]

O=[Se](O)O
inactive: Potency [1] | viability change, negative = cytotoxic [2] -4.23% [at 19 µM] | activity change, negative = inhibition [3] -20.4% [at 19 µM] | Potency [5] | outcome [6] | Potency [7] | Potency [20] | Potency [8] | Potency [9] | Potency [10] | activity change, negative = cytotoxicity [12] 1.8% [at 19 µM] | Potency [13] | Potency [14] | Potency [18] | Potency [15]
active: Potency [2] 13.7 µM | Potency [11] 8.64 µM

OC[C@@H](O)[C@@H](O[C@@H]1O[C@H](CO)[C@H](O)[C@H](O)[C@H]1O)[C@H](O)[C@@H](O)CO
inactive: Potency [1] | Potency [2] | Potency [3] | Potency [4] | Potency [5] | outcome [6] | Potency [7] | Potency [20] | Potency [8] | Potency [9] | Potency [11] | Potency [12] | Potency [13] | Potency [14] | Potency [18] | Potency [15]

— PubChem BioAssay (Tox21)
